Screens deposited in PubChem BioAssay by National Center for Advancing Translational Sciences (NCATS).
HT1080NT lethal – kills 2HG-producing HT-1080-NT fibrosarcoma cells; HT-1080-NT fibrosarcoma viability, CellTiter-Glo ATP luminescence, 48 h; Potency, µM (top dose mostly 46.1 µM), inactives show at the top dose activity, negative = less viability, hits mostly cytotoxic; 1.6% of 360,000 active;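 note: NT is the 2HG producing partner of a matched IDH1 knockdown line; 0% = DMSO-treated cells and -100% = media-only wells without cells; nearly all actives have a fitted effect of over 55% in size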
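Viability of the 2HG-overproducing fibrosarcoma line after 48 hours of compound exposure at 37 degrees C was determined by luminescence with CellTiter-Glo, and concentration-effect curves were then fitted and categorized.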
KB-V1 MDR tox – KB-V1 MDR subline cytotoxicity; KB-V1 MDR cells viability, CellTiter-Glo, 72 h; Potency, µM (doses to about 46.1 µM), usual class: cytotoxic; AID 1347076; 3.4% of 400,000 active; note: % is set by controls: 0 for no effect and ±100 for the full control effect; nearly all actives have a fitted effect of over 60% in size
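Luminescent ATP read-out (CellTiter-Glo, 10 min) measures survival of drug-selected KB-V1 MDR cells after 72 h, 37 degrees C compound exposure. Medium: phenol-red-free DMEM, 10% FBS. Values from fitted concentration-response curves.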
ATXN2 expr inh – reduces ATXN2 reporter expression in HEK-293 cells; HEK-293 ATXN2-luciferase reporter, luminescence, 24 h; Potency, µM (titrated, usually from 57 µM), for inactives: at the highest dose activity change, negative = inhibition, hits mostly inhibitors; AID 1745845; 0.72% of 360,000 active; note: % is set by controls: 0 for no effect and ±100 for the full control effect; nearly all actives have a fitted effect of over 55% in size
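qHTS (up to 57 uM final) was run with 24 h compound exposure of reporter cells at 37 °C. Each well was multiplexed: SteadyGlo luminescence measured ATXN2-luciferase expression after a fluorogenic Gly-Phe-AFC viability readout (25 uM final).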
S2 tox – reduces viability in counter-screen for ATXN expression inhibitors | S2 cells (HEK-293 line with an ATXN2-luciferase reporter) viability, CellTiter-Fluor protease fluorescence, 24 h | 0.49% of 400,000 active | AID 651635 | Potency, µM (titrated, usually from 56.7 µM), hits mostly cytotoxic; note: nearly all actives have a fitted effect of over 40% in size
HT1080 IDH1KD tx – toxicity to HT-1080 IDH1 knockdown cells (counter line); 2% of 360,000 active; HT-1080 IDH1 knockdown viability, ATP luminescence, 48 h; AID 686971; Potency, µM (highest dose often 46.1 µM), without a hit: top-dose activity, negative = toxicity, most hits filed as cytotoxic;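 note: 0% = DMSO wells and -100% = cell-free medium wells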
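% activity derives from luminescence (CellTiter-Glo), normalised to DMSO and no-cell wells. HT-1080-IDH1KD cells, 750/well, had 48 h compound exposure at 37 °C.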
KB-3-1 tox – kills parental KB-3-1 adenocarcinoma cells; KB-3-1 viability, CellTiter-Glo ATP luminescence, 72 h; Potency, µM (top dose mostly 46.1 µM), most hits filed as cytotoxic; 1.4% of 400,000 active; AID 1347075; note: % is set by controls: 0 for no effect and ±100 for the full control effect; nearly all actives have a fitted effect of over 60% in size
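Parental KB-3-1 adenocarcinoma cells in phenol-red-free DMEM with 10% FBS were pin-treated with compounds at several concentrations, incubated 72 h at 37 °C, and viability read by CellTiter-Glo luminescence; concentration-effect curves were fitted after normalization.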
An asterisk follows results filed as active; i = inactive; ? = inconclusive; · = no result shown; ! = repeats disagree; [ ] = dose if it differs, or a comment. A selection: hits, their analogues and other compounds. The true share with any hit is near 6.2%. Calls come from the whole dose curve; as a rule, active = well fitted curve in the direction sought with a large enough effect; inconclusive = small, poorly fitted or top-dose-only effect, or another doubt; inactive = no such curve, though single readings can be large; an effect the other way counts as inactive or inconclusive. Potency is the fitted concentration of half-maximal effect.

SMILES	HT1080NT lethal	KB-V1 MDR tox	ATXN2 expr inh	S2 tox	HT1080 IDH1KD tx	KB-3-1 tox
O=C(Cc1ccc2c(c1)OCCO2)N1CCN(S(=O)(=O)c2cccc(Cl)c2Cl)CC1	2%	23µM*	-5%	?	1%	i
CCCN1C(=O)C2(c3ccccc31)c1c(oc3ccc(C)cc3c1=O)C(=O)N2CCOC (stereo not drawn)	·	i	3%	i	·	i
Cc1ccc(NC(=O)NCC2CCN(Cc3cccc(Cl)c3)CC2)cc1Cl	12µM*	?	?	?	-13%	?
CCOC(=O)c1ccc(NS(=O)(=O)c2ccc(SC)cc2)cc1	1%	23µM*	-2%	i	-11%	i
O=C(Nc1ccccc1-c1nc2ccccc2s1)c1ccc(F)cc1	·	?	-3%	?	·	i
Cc1ccc(NC(=O)N2CCc3ccccc32)cc1C	-17%	i	3%	i	-7%	i
COc1ccc(/C=C2/CCCC(CN(C)C)C2=O)cc1 (stereo not drawn)	6%	?	?	·	8.2µM*	?
CCN1/C(=C/c2cc[n+](C)cc2)C=Cc2cc(C)ccc21	-5%	i	?	·	?	2.9µM*
COc1cc2ncnc(NCc3ccccc3)c2cc1OC	0%	?	-10%	i	-5%	i
COc1ccc(-n2c(Cc3cccn3C)nnc2SCC(=O)NCc2ccc(F)cc2)cc1	11%	?	0%	i	6%	i
CNc1ccc(/C=C2\C=Cc3ccccc32)cc1OC	·	i	·	·	·	?
O=C(Nc1ccc(Oc2cccnc2)cc1)C1CCN(Cc2ccc(F)cc2)CC1	-6%	·	-20%	i	-13%	·
CN1CCN(c2ccc(-c3cc(NC=O)c4ncc(-c5ccc(F)cc5)n4c3)cc2)CC1	?	i	0%	?	?	?
CC(=O)c1ccc(NC(=O)CN(C)S(=O)(=O)c2cnc[nH]2)cc1	·	i	12%	i	·	i
CC(C)c1nnc(NC(=O)c2nc(S(=O)(=O)Cc3ccccc3)ncc2Cl)s1	7.3µM*	?	?	?	6.5µM*	?
COC(=O)c1ccn(-c2nc(-c3ccc(Cl)cc3)cc(C(F)(F)F)n2)n1	·	i	-2%	i	·	i
O=C(CNC(=O)c1cccc(F)c1)N/N=C/c1cc(Br)ccc1OC(=O)/C=C/c1ccco1	?	i	28µM*	i	?	?
CC(C)CC(=O)c1c(O)c(C=O)c(O)c2c1O[C@@]1(C)[C@@H](C2)C[C@H]2C[C@@H]1C2(C)C	5%	i	-12%	i	5%	i
CCOC(=O)C1=C[C@@H](C2CCCC2)N(S(=O)(=O)c2ccc([N+](=O)[O-])cc2)[C@H]1c1ccccc1	?	?	-8%	?	?	i
CSc1ncc(Cl)c(C(=O)Nc2nnc(SC)s2)n1	7%	i	-2%	i	16%	i
COc1cccc(C(=O)N=c2sc3c(C)ccc(OC)c3n2C)c1	16%	i	112%	i	0%	i
COc1ccc(Cc2nn3c(-c4ccccc4OC)nnc3s2)cc1	-4%	?	5%	i	1%	i
COc1cccc(NC(=O)CSc2nc(-c3ccccc3)nc3c2Cc2cc(Cl)ccc2O3)c1	·	i	8%	?	·	i
CC(=O)/C(=N\Nc1ccccc1)Sc1cccc2cccnc12	-8%	i	-6%	i	-4%	i
CC1Cc2ccccc2N1C(=O)CSc1nnc(Cc2ccccc2)n1CCc1ccccc1 (stereo not drawn)	-13%	3.3µM*	?	?	-27%	i
SMILES	HT1080NT lethal	KB-V1 MDR tox	ATXN2 expr inh	S2 tox	HT1080 IDH1KD tx	KB-3-1 tox
COc1ccc(Cc2noc(CN3CCCN(Cc4ccc(F)cc4)CC3)n2)cc1OC	-1%	?	-20%	i	8%	i
CCCCCCC[n+]1ccc(/C=C/c2c(C)[nH]c3ccccc23)cc1	·	i	·	·	·	0.65µM*
Cc1ccccc1OCCNc1cc(N2CCN(CCO)CC2)ccc1[N+](=O)[O-]	?	?	-20%	?	15µM*	i
CCn1c(C)c(C(=O)c2ccccc2)c(C#N)c1C(=O)O	-2%	i	-2%	?	-3%	i
CCOc1ccc(Nc2nc(NCC3CCCO3)c3ccccc3n2)cc1 (stereo not drawn)	18µM*	?	?	?	?	?
Cc1ccc2c(c1)C(=O)OC(C(=O)Nc1ncc(Cc3ccc(C(C)C)cc3)s1)C2 (stereo not drawn)	·	i	6%	i	·	i
O=C(Nc1ccc(Cl)cc1)N1CCc2ccccc2C1	-14%	i	56%	i	?	i
CN(Cc1ccc(C#CCCO)cc1)CC1CCCN(CCc2ccc(Cl)cc2)C1 (stereo not drawn)	26µM*	i	·	?	?	i
O=C(O)/C=C/C(=O)Nc1ccc(Oc2ccccc2)cc1	-1%	i	-21%	i	1%	i
CC(=O)Nc1nc(-c2ccc3c(c2)CCN3S(C)(=O)=O)cs1	-1%	i	53%	i	-3%	i
COc1ccc(NC(=O)C2Cc3c(-c4ccncc4)ccnc3O2)cc1OC (stereo not drawn)	0%	i	4%	i	-10%	i
COc1cc(OC)cc(C(=O)N[C@H](C(=O)OCc2cc(=O)oc3cc(C)ccc23)C(C)C)c1	1%	3.7µM*	-6%	?	-1%	i
O=C(Nc1nc(-c2ccccn2)cs1)Nc1ccc(F)cc1F	?	i	14µM*	?	?	i
COC(=O)CSc1nnc(NC(=O)/C=C\c2ccc3c(c2)OCO3)s1	5%	i	-23%	i	12%	i
CCc1ccc(NC(=O)C(CC)n2c(=O)c(C(F)(F)F)nc3ccccc32)cc1 (stereo not drawn)	·	i	8%	i	·	i
Cc1nnc2c3ccccc3c(-c3cccc4ccccc34)nn12	13%	12µM*	22%	?	8%	i
Cc1ccc2cc(/C=C/C(=O)c3ccco3)c(Cl)nc2c1	?	?	-8%	i	12µM*	i
COCCCNC(=O)c1c(N)n(/N=C/c2ccccn2)c2nc3ccccc3nc12	1%	5.2µM*	4%	i	15%	i
CC(=O)Nc1cc(O)c2nonc2c1O	·	?	·	·	·	2.6µM*
Cc1cc(Br)c2c(c1)/C(=C/C(=O)c1cccs1)C(=O)N2	?	i	?	?	-22%	i
